PubChem BioAssay (NCATS)
Results filed as inconclusive are left out. The source made the active and inactive calls. Calls follow the shape of the dose curve; as a rule, active = well fitted curve in the direction sought with a large enough effect; inconclusive = small, poorly fitted or top-dose-only effect, or another doubt; inactive = no such curve, though single readings can be large; an effect the other way counts as inactive or inconclusive.

What was measured:
[1] = Cellular Toxicity (caspase-3) Renal Proximal Tubule (AID 667);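 also: cells exposed to compound for 16 hours at 37 °C before detection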
Outline: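 Caspase 3/7 activation measured by luminescent aminoluciferin release in primary rat proximal tubule cells after 16 hr compound exposure at 37 °C. AC50 from Hill-fitted concentration-response, scaled between DMSO and 10 uM staurosporine.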

[2] = Cell Viability - LYMP2-001 (AID 921); also: series mostly up to about 92 µM; nearly all actives have a fitted effect of over 70% in size
Outline: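 Cellular ATP loss read by luciferase luminescence after 24 h compound exposure at 37 C in complete medium. LYMP2-001 lymphoblastoid cells, 2500/well; qHTS concentration-response data fitted with Hill equation for AC50.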

[3] = MultiTox-Fluor Cytotoxicity Assay - LYMP1-001 - Dead Cells (AID 946)
Outline: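 Cytotoxicity as increased dead-cell protease fluorescence (bis-AAF-R110, 485/520 nm), read 60 min after MultiTox-Fluor reagent. Human lymphoblastoid line exposed 16 h; Hill-fitted AC50, with DMSO as 0% and 15 uM tetraoctylammonium bromide as 100%.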

[4] = Cell Viability - LYMP1-002 - Assay at 16 hr (AID 948)
Outline: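 ATP luminescence (CellTiter-Glo) was measured after 16 hr compound exposure at 37 C of 2500 lymphoblastoid LYMP1-002 cells per well. Concentration-response curves were fitted with the Hill equation to give AC50.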

[5] = MultiTox-Fluor Cytotoxicity Assay - LYMP1-002 - Live Cells (AID 955);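 also: cells exposed to compound for 16 hours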
Outline: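 Cytotoxicity in the human lymphoblastoid line LYMP1-002 is measured as loss of live-cell protease activity after 16 h treatment in complete culture medium. AC50 is derived from Hill-equation fits of qHTS concentration-response data.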

[6] = MultiTox-Fluor Cytotoxicity Assay - LYMP1-003 - Dead Cells (AID 961); also: nearly all actives have a fitted effect of over 70% in size
Outline: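 Dead-cell protease release, detected as bis-AAF-R110 fluorescence at 485/520 nm, was measured in LYMP1-003 cells after 16 h compound treatment at 37 C. AC50 values came from Hill-modeled qHTS curves normalized to DMSO (0%) and 15 uM tetraoctylammonium bromide (100%).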

[7] = MultiTox-Fluor Cytotoxicity Assay - LYMP1-003 - Live Cells (AID 962);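 also: cells exposed to compound for 16 hours at 37 °C; cytotoxic hits lower the live-cell protease signal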
Outline: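 Cells plated at 2500 per well and incubated 5 hr; compounds added and incubated 16 hr at 37 C; MultiTox-Fluor reagent added for 60 min at room temperature; fluorescence of liberated AFC measured at 405/510 nm.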

[8] = Cell Viability - LYMP1-003 - Assay at 24 hr (AID 963)
Outline: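 Acute toxicity in LYMP1-003 lymphoblastoid cells: 24 hr compound treatment at 37 C, ATP measured with CellTiter-Glo after 30 min at room temperature. AC50 derived by fitting the Hill equation to qHTS titrations.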

[9] = Cell Viability - LYMP1-003 - Assay at 40 hr (AID 964); also: series mostly up to about 92 µM; nearly all actives have a fitted effect of over 60% in size
Outline: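 This qHTS cytotoxicity screen treats human lymphoblastoid cells (LYMP1-003) with compounds for 40 hr and quantifies cellular ATP via luciferase luminescence.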

[10] = Cell Viability - LYMP2-003 (AID 965);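 also: cells exposed to compounds for 24 h before reading; nearly all actives have a fitted effect of over 50% in size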
Outline: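 CellTiter-Glo luminescence quantified ATP loss after 24 h compound treatment of LYMP2-003 lymphoblastoid cells at 37 C. Titration series were fitted with the standard Hill equation to give AC50.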

[11] = Cell Viability - LYMP2-005 (AID 967); also: series mostly up to about 92 µM
Outline: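 LYMP2-005 human lymphoblastoid cells (2500/well) were treated with compounds for 24 h at 37 C. Intracellular ATP was then measured by CellTiter-Glo luminescence after 30 min at room temperature. AC50 values came from Hill-equation fits of qHTS concentration-response data.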

[12] = Cell Viability - LYMP2-009 (AID 968); also: series mostly up to about 92 µM; nearly all actives have a fitted effect of over 55% in size
[13] = Cell Viability - LYMP2-011 (AID 969); also: nearly all actives have a fitted effect of over 60% in size
Outline: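 Acute toxicity is scored as a concentration-dependent drop in intracellular ATP of a human lymphoblastoid line after 24 hr treatment. Values are AC50s modeled with the Hill equation.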

[14] = Cell Viability - LYMP2-013 (AID 970); also: series mostly up to about 92 µM; nearly all actives have a fitted effect of over 55% in size
Outline: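 Acute toxicity was measured in human lymphoblastoid cells (2500/well) exposed to compound titrations for 24 hr, with ATP luminescence (CellTiter-Glo) as read-out and AC50 fitted by Hill equation.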

[15] = Cell Viability - LYMP2-017 (AID 972); also: series mostly up to about 92 µM; nearly all actives have a fitted effect of over 55% in size
Outline: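 Steps: plate 2500 lymphoblastoid cells per well; incubate 5 hr at 37 C; add compound across a concentration series and incubate 24 hr at 37 C; add CellTiter-Glo and read luminescence after 30 min at room temperature; fit Hill curves for AC50.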

[16] = Cell Viability - LYMP2-019 (AID 973); also: nearly all actives have a fitted effect of over 55% in size
Outline: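 Cells plated at 2500/well and allowed 5 hr at 37 C before compound addition. After 24 hr incubation, CellTiter-Glo reagent was added, plates sat 30 min at room temperature, and luminescence was recorded.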

[17] = Cell Viability - LYMP2-023 (AID 975)
Outline: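 Concentration-dependent drop in intracellular ATP measures acute cytotoxicity in a human lymphoblastoid line treated for 24 hours in complete culture medium. AC50 values are taken from Hill-equation fits of qHTS data.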

[18] = Cell Viability - LYMP2-025 (AID 976); also: series mostly up to about 92 µM
Outline: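 In qHTS format, LYMP2-025 lymphoblastoid cells in complete culture medium received compound for 24 hr; ATP-based CellTiter-Glo signal gave viability, with AC50 derived by Hill equation.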

[19] = Cell Viability - LYMP2-002 (AID 977); also: series mostly up to about 92 µM
Outline: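 Human lymphoblastoid LYMP2-002 cells, 2500 per well, exposed to compounds for 24 h at 37 C in complete medium; viability read as intracellular ATP by CellTiter-Glo luminescence, AC50 from Hill fits.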

[20] = Cell Viability - LYMP2-006 (AID 978); also: series mostly up to about 92 µM; nearly all actives have a fitted effect of over 60% in size
Outline: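 Potency values are Hill-fit AC50s for decreases in intracellular ATP (CellTiter-Glo luminescence). LYMP2-006 lymphoblastoid cells, 2500 per well, were exposed to compound in complete culture medium for 24 hr at 37 C.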

Measured: Potency

C=CC(=C)CCC=C(C)C
inactive: all assays above

O=C(O)c1ccccc1
inactive: all assays above

COc1ccc(/C=C/c2cc(OC)cc(=O)o2)cc1
inactive: all assays above

COc1cc(/C=C/c2ccccc2)oc(=O)c1
inactive: all assays above

C=C(C)C1CC=C(C)C(O)C1 (stereo not given)
inactive: all assays above

CCCCCCCCCCCCCC(=O)O
inactive: all assays above

C=CCc1ccc(OC)c(OC)c1
inactive: all assays above

CCCCCCCCCCCC(=O)O
inactive: all assays above

CC1=C2[C@H](/C=C(\C)C(=O)O)CC[C@@H](C)[C@H]2CC1
inactive: all assays above
